From PubChem BioAssay (Tox21)
Results filed as inconclusive are left out. The source made the active and inactive calls. Unless noted, calls come from the whole dose curve; as a rule, active = well fitted curve in the direction sought with a large enough effect in the repeat runs; inconclusive = weak or mixed curves; inactive = no such curve, though single readings can be large; an effect the other way counts as inactive or inconclusive.

Experiments:
[1] = qHTS assay to identify small molecule agonists of the vitamin D receptor (VDR) signaling pathway - cell viability counter screen (AID 743224); note: series mostly up to about 63 µM; nearly all actives have a fitted effect of over 50% in size
Method in brief: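 In parallel with the bla FRET readout, cytotoxicity toward VDR-bla cells after 16 h compound exposure was assessed by CellTiter-Glo, with luminescence recorded after a 30 min room-temperature incubation.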

[2] = qHTS assay to identify small molecule antagonists of the vitamin D receptor (VDR) signaling pathway - cell viability counter screen (AID 743225); note: nearly all actives have a fitted effect of over 50% in size
Method in brief: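 Parallel cytotoxicity test: VDR-UAS-bla HEK 293T, 3 nM (final) 1-alpha,25-dihydroxyvitamin D3 with test compound, 16 h, 37C. Endpoint is CellTiter-Glo luminescence in the same wells.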

[3] = qHTS assay to identify small molecule agonists of the NFkB signaling pathway (AID 1159509; active = well fitted curve in the direction sought with a large enough effect in the signal ratio in the repeat runs, not every such curve was filed as active; the % refers to the signal ratio; note: series mostly up to about 61 µM)
Method in brief: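 Beta-lactamase reporter assay run in quantitative high-throughput format on an NF-kB-responsive ME-180 line, with 5 hr compound treatment and a FRET-based blue/green fluorescence readout.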

[4] = qHTS assay to identify small molecule agonists of the NFkB signaling pathway - cell viability counter screen (AID 1159515; calls by dose curve; note: series mostly up to about 61 µM; nearly all actives have a fitted effect of over 55% in size)
Method in brief: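 Plate 2,000 NFkB-bla ME-180 cells/well; incubate overnight. Add compounds, 5 hr at 37 C. Add FRET substrate, 1.5 hr RT. Add CellTiter-Glo, 30 min RT; read luminescence.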

[5] = qHTS assay to identify small molecule agonists of the endoplasmic reticulum stress response signaling pathway (AID 1159516; active = well fitted activation curve with a large enough effect in the signal ratio in the repeat runs, not every such curve was filed as active; the % refers to the signal ratio)
Method in brief: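 Beta-lactamase expression from the ER stress response element in HeLa reporter cells is quantified with the LiveBLAzer B/G FRET substrate, read at 405 nm excitation after 2 hr at room temperature, following 5 hr compound treatment at 37 C.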

[6] = qHTS assay to identify small molecule agonists of the endoplasmic reticulum stress response signaling pathway - cell viability counter screen (AID 1159517; calls by dose curve; note: series mostly up to about 61 µM; nearly all actives have a fitted effect of over 50% in size)
Method in brief: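 After overnight attachment, ESRE-bla HeLa cells were treated with Tox21 library compounds for 5 hr. CellTiter-Glo luminescence, read 30 min post-addition at room temperature, reported viability.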

[7] = qHTS assay to identify small molecule antagonists of the retinoid-related orphan receptor gamma (ROR-gamma) signaling pathway - cell viability counter screen (AID 1159520); note: nearly all actives have a fitted effect of over 50% in size
Method in brief: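 Cytotoxicity was read from cellular ATP (CellTiter-Glo luminescence) after 16 hr at 37 C with 1 uM doxycycline induction. The inducer was added 2 hr after compound transfer to Tet-on ROR gamma CHO cells.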

[8] = target: Nuclear receptor ROR-gamma (Homo sapiens) (UniProt P51449); assay: qHTS assay to identify small molecule antagonists of the retinoid-related orphan receptor gamma (ROR-gamma) signaling pathway (AID 1159521)
Method in brief: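 Decreased RORE-driven luciferase luminescence indicates antagonism. Tet-on RORγ CHO cells received compound, then 1 uM final doxycycline 2 h later; signal read after 16 h incubation.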

[9] = qHTS assay to identify small molecule agonists of the AP-1 signaling pathway - cell viability counter screen (AID 1159525; calls by dose curve; note: nearly all actives have a fitted effect of over 55% in size)
Method in brief: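 Intracellular ATP by Cell Titer Glo luminescence (30 min, RT) in the same ME-180 AP-1-bla wells after the 5 h compound exposure at 37 °C. Normalised to tetra n-octyl ammonium bromide and DMSO controls.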

[10] = qHTS assay to identify small molecule agonists of the AP-1 signaling pathway (AID 1159526; calls by dose curve)
[11] = target: Retinoic acid receptor RXR-alpha (Homo sapiens) (UniProt P19793); assay: qHTS assay to identify small molecule agonists of the RXR signaling pathway (AID 1159527; calls by dose curve; note: nearly all actives have a fitted effect of over 35% in size)
Chain of Retinoic acid receptor RXR-alpha (Homo sapiens) (P19793 whole entry, looked up): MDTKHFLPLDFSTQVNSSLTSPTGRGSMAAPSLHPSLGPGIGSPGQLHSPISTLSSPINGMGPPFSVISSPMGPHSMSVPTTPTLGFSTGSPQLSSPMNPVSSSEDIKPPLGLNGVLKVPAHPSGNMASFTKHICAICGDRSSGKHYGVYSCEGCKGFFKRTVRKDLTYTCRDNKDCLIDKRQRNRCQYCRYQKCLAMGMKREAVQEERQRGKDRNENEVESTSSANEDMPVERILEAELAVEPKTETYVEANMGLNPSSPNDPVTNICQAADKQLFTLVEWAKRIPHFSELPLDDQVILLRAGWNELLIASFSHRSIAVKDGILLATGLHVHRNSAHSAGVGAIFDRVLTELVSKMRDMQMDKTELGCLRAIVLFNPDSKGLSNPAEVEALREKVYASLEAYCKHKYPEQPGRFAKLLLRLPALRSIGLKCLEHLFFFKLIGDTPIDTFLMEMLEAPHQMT
Method in brief: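 16 hr incubation of compound-treated RXR-alpha-UAS-bla HEK 293T cells (2% charcoal-stripped FBS, 37 C) preceded a 2 hr room-temperature LiveBLAzer FRET substrate step and blue/green fluorescence measurement.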

[12] = qHTS assay to identify small molecule agonists of the RXR signaling pathway - cell viability counter screen (AID 1159529)
Method in brief: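 In this parallel viability measure, GeneBLAzer RXR-alpha HEK 293T cells (2% charcoal-stripped FBS) were given a 5 hr preincubation, treated with compounds 16 hr at 37 C, and read by CellTiter-Glo luminescence.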

[13] = qHTS assay to identify small molecule antagonists of the retinoid acid receptor (RAR) signaling pathway - cell viability counter screen (AID 1159551); note: nearly all actives have a fitted effect of over 35% in size
Method in brief: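 Viability of C3RL4 cells is quantified from ATP by luminescence after 6 h treatment at 37 C with compounds and 1 uM retinol.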

[14] = qHTS assay to identify small molecule antagonists of the estrogen related receptor (ERR) signaling pathway - cell viability counter screen (AID 1224818);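 note: series mostly up to about 46 µM; viability measured after 17.5 h of compound exposure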
Method in brief: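 Cytotoxicity check run alongside the ERR antagonist screen: cells exposed to test compounds 17.5 h at 37 C, viability taken as CellTiter-Fluor fluorescence intensity.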

[15] = qHTS assay to identify small molecule antagonists of the estrogen related receptor signaling pathway with the pleiotropic PPARgamma coactivator (PGC) cell viability counter screen (AID 1224822;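 note: series mostly up to about 46 µM; viability read after 17.5 h compound exposure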)
Method in brief: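 Viable cell signal (CellTiter-Fluor, 30 min, 37 C/5% CO2) was measured in PGC/ERR cells after a 17.5 h compound incubation.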

[16] = qHTS assay to identify small molecule antagonists of the retinoic acid receptor (RAR) signaling pathway (AID 1159552; note: nearly all actives have a fitted effect of over 50% in size)
Method in brief: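 C3RL4 RARE-luc cells, overnight plating; retinol 1 uM final added right after compound; 6 hr 37 C; luciferase read at 30 min RT.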

[17] = qHTS assay to identify small molecule agonists of the retinoic acid receptor (RAR) signaling pathway (AID 1159553)
Method in brief: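 Compounds dissolved in DMSO were pinned onto C3RL4 cells seeded the previous day, and plates were held 6 hr at 37 C. RARE-driven luciferase output was then read by luminescence.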

Measured: Potency

CNC(=O)Oc1ccc2c(c1)[C@]1(C)CCN(C)[C@@H]1N2C
not listed: [16] | [17]
inactive: all other assays above

CN/C(=C\[N+](=O)[O-])NCCSCc1csc(CN(C)C)n1
not listed: [14] | [15] | [16] | [17]
inactive: all other assays above

C=C(C)C(=O)OCC(C)C
not listed: [14] | [15]
inactive: all other assays above

CC(CCO)CC(C)(C)C (stereo not drawn)
not listed: [14] | [15]
inactive: all other assays above

CSc1ccc(Cl)cc1
not listed: [14] | [15]
inactive: all other assays above

O=C1C(c2[nH]c3ccccc3c2O)=Nc2ccccc21
not listed: [14] | [15]
inactive: all other assays above

C[Si]1(C)O[Si](C)(C)O[Si](C)(C)O[Si](C)(C)O1
not listed: [14] | [15] | [16] | [17]
inactive: all other assays above

CC(C)CC(C)O (stereo not drawn)
not listed: [14] | [15]
inactive: all other assays above

CC(C)=CCl
not listed: [13] | [14] | [15] | [16]
inactive: all other assays above

Brc1ccc(Br)c(Br)c1
not listed: [13] | [14] | [15]
inactive: all other assays above
